How the values were obtained:
Assay in all cases: PBM binding z-score (relative to random genomic background probes); higher = stronger binding; sequences stand for … in GC…GCGATTGACAGCGTAGAATGAAGG
[1] = tested on: FXR:RXRa (NR concentration 270 nM, RXRa partner concentration 90 nM)
Outline: (§1)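 Binding z-scores were set against random background probes. The data came from custom Agilent 4×180K protein-binding microarrays carrying double-stranded probes with 34-nt variable regions, incubated 1 h with ligand-free nuclear receptor dimers. Partner-specific antibodies detected binding, and scanned fluorescence was regression-normalized.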

[2] = tested on: LXRa:RXRa (NR concentration 270 nM, RXRa partner concentration 90 nM)
Outline: as §1

[3] = tested on: LXRa homodimer (NR concentration 270 nM)
Outline: as §1

[4] = tested on: LXRb:RXRa (NR concentration 270 nM, RXRa partner concentration 90 nM)
Outline: as §1

[5] = tested on: LXRb homodimer (NR concentration 270 nM)
Outline: as §1

[6] = tested on: PPARa:RXRa (NR concentration 270 nM, RXRa partner concentration 90 nM)
Outline: as §1

[7] = tested on: PPARg:RXRa (NR concentration 180 nM, RXRa partner concentration 90 nM)
Outline: as §1

[8] = tested on: PPARg:RXRa 270nM:90nM, anti-RXR (NR concentration 270 nM, RXRa partner concentration 90 nM)
Outline: as §1

[9] = tested on: PPARg:RXRa 30nM:10nM, anti-RXR (NR concentration 30 nM, RXRa partner concentration 10 nM)
Outline: as §1

[10] = tested on: PPARg:RXRa 90nM:30nM, anti-RXR (NR concentration 90 nM, RXRa partner concentration 30 nM)
Outline: as §1

Sequence | PBM binding z-score [1] | PBM binding z-score [2] | PBM binding z-score [3] | PBM binding z-score [4] | PBM binding z-score [5] | PBM binding z-score [6] | PBM binding z-score [7] | PBM binding z-score [8] | PBM binding z-score [9] | PBM binding z-score [10]
GCAGACAGGTGAAAAGCAGGTAACTCAGGGTGGC | -0.224 | -0.0671 | -0.495 | -0.319 | -0.696 | 0.507 | 0.376 | 0.014 | -0.488 | -0.253
ACTATTAGTTGACTTAGGGCAACCGGTACGACGC | 0.0418 | 0.216 | 0.333 | 0.0684 | 0.939 | 0.187 | 0.638 | 0.108 | 0.302 | 0.142
TCAATTAGTTGAAGGGCAACCGACGAGTCCGTTT | 0.718 | 0.5 | 0.203 | 0.456 | -0.169 | 0.684 | 0.142 | 2.03 | 3.38 | 2.61
CCAGACAGGTGAGAAGCTAACTCAGCCTCGATTA | -0.201 | -0.31 | -0.163 | -0.228 | -0.869 | 0.155 | 0.347 | 0.159 | -0.632 | -0.0205
ACTATGAGTTGACTTAGGGCAACCGATACGACGC | 0.53 | 0.591 | 0.2 | 0.365 | 0.578 | 0.327 | 1.08 | 0.524 | 0.371 | 0.418
AGAATGAGGTTACCAAAGAACAGGGAAACGCTTG | 1.88 | 5.18 | -0.214 | 2.35 | -0.334 | 3.32 | 2.51 | 2.41 | 1.03 | 1.71
CGAACTAGGTCATCCTGGACAGTGAATACATTGA | 4.25 | 2.46 | 0.715 | 2.21 | 0.266 | 4.76 | 7.88 | 6.36 | 3.97 | 5.92
CCTAGCAGGCCAGGGTCACTCAGGCATTTCGCTT | 1.73 | 1.43 | -0.738 | 1.49 | -0.994 | 2.75 | 0.469 | 1.25 | -0.561 | 0.308
CGTACAGGGTCAGCTAGGCCAGAGTAGGGACGGC | 5.16 | 2.66 | -0.281 | 1.94 | -0.514 | 4.22 | 3.14 | 3.3 | 0.448 | 1.84
CCGACTGGGGCATAAGGTTGCCATAAGCCAGCCC | -0.333 | -0.188 | -0.75 | -0.498 | -1.17 | 0.636 | 0.999 | 1.81 | -0.189 | 1.12
CCTAGCAGGCCAGGGTCACACAAGCATTTCGCTT | 2.57 | 2.38 | -0.252 | 2.77 | -0.795 | 4 | 2.01 | 2.57 | 0.18 | 1.59
AGAATGAGGTTATTAAGTTCAGGGAATTGCGGTC | 2.41 | 3.29 | 2.12 | 1.95 | 0.228 | 3.11 | 1.55 | 2.1 | 0.695 | 1.08
ATACCAAGGTGATCGCGAGGTCGTTGATACTAAC | 1.6 | 0.914 | 0.243 | 1.06 | -0.19 | 1.62 | 0.486 | 0.381 | -0.106 | 0.108
TCTAGTTGGTCACGGAGCTCACACACGACGGGTA | 0.213 | 0.0936 | -0.438 | 0.0145 | -0.134 | 0.663 | 0.998 | 1.56 | 2.94 | 2.33
GGAACGAGGGCATTCGAGTTGATAACATGGCGAT | 1.09 | 1.76 | -0.0799 | 0.415 | -0.451 | 1.56 | 1.3 | 0.636 | -0.0941 | 0.231
TCATATAGGTAATACAGGTGCAAGTCGGCATCTA | 0.658 | 1.85 | 0.544 | 0.742 | 0.358 | 1.45 | 1.07 | 2.35 | 3.75 | 3.08
CCTCGGAGGACAACAGGAGGTCAGAGCTGCCAGA | 1.12 | 2.26 | 1.95 | 1.36 | -0.474 | 1.99 | 0.527 | 0.477 | -0.553 | 0.529
AGAACGAGGGCACGCGGAGTTGATAGCAGAGTAG | 0.925 | 0.696 | -0.442 | 0.259 | -1.01 | 2.58 | 2.36 | 1.91 | 0.448 | 1.26
TCTACTAGGTCAGTTGGTCAGCTAACGAGCTGCC | 1.67 | 1.12 | -0.0574 | 0.857 | 1.06 | 2.61 | 4.64 | 4.2 | 3.87 | 4.08
ACTAGCAGGCCAAGTTTGGGTCACCCAAACAAAG | 0.488 | 0.347 | -0.356 | 0.836 | -0.589 | 1.98 | 0.125 | 0.213 | -0.577 | -0.0867
CCTACTGGGCCAAAAAGGGCATTGATGCCGATAA | -0.479 | -0.109 | -0.296 | -0.0231 | -1 | 1.12 | 0.538 | 1.32 | -0.152 | 0.651
CCTACTGGGCCATTCAGAGGTCGTTGATCATATG | 0.36 | 0.813 | 0.735 | 0.964 | -0.712 | 1.97 | 0.916 | 1.26 | -0.074 | 0.672
ACTAGCAGGCCATGGGTCACTCAAGATTAGTCCG | 0.425 | 0.807 | -0.304 | 0.694 | -0.564 | 2.85 | 4.82 | 5.14 | 4.15 | 5.31

From the supplement of paper PMC6555819
